According to ChEMBL document CHEMBL2218924, “A broad activity screen in support of a chemogenomic map for kinase signalling research and drug discovery” (Biochem J, 2013):

What was measured:
[1] = molecular target: Platelet-derived growth factor receptor alpha (Homo sapiens) (UniProt P16234); settings: at 10 µM
[2] = molecular target: Platelet-derived growth factor receptor beta (Homo sapiens) (UniProt P09619); settings: at 10 µM
[3] = molecular target: T1, 3-phosphoinositide-dependent protein kinase 1 (Homo sapiens) (UniProt O15530); settings: at 10 µM
T1 sequence (whole entry): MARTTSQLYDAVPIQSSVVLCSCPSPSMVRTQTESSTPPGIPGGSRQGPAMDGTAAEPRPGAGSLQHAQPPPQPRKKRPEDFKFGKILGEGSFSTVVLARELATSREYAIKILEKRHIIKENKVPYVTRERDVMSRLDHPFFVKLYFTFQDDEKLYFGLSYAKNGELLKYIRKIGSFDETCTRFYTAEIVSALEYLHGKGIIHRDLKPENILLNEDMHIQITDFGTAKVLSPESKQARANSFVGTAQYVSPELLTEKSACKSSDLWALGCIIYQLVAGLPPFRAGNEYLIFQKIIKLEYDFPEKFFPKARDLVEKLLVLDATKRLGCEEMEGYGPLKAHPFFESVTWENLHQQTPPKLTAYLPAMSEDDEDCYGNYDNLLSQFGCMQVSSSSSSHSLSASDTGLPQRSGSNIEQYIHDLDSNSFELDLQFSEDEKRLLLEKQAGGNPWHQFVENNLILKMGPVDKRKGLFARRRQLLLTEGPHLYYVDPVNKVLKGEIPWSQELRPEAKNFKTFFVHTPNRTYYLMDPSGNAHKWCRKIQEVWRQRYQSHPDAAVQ

[4] = molecular target: RAC-gamma serine/threonine-protein kinase (Homo sapiens) (UniProt Q9Y243); settings: at 1 µM
[5] = molecular target: RAC-gamma serine/threonine-protein kinase (Homo sapiens) (UniProt Q9Y243); settings: at 10 µM
[6] = molecular target: Protein kinase C alpha type (Homo sapiens) (UniProt P17252); settings: at 1 µM
[7] = molecular target: Protein kinase C alpha type (Homo sapiens) (UniProt P17252); settings: at 10 µM
[8] = molecular target: Protein kinase C beta type (Homo sapiens) (UniProt P05771); settings: at 1 µM
[9] = molecular target: Protein kinase C beta type (Homo sapiens) (UniProt P05771); settings: at 10 µM
[10] = molecular target: Protein kinase C beta type (Homo sapiens) (UniProt P05771); settings: at 1 µM; remark: listed apart in the source
[11] = molecular target: Protein kinase C beta type (Homo sapiens) (UniProt P05771); settings: at 10 µM; remark: listed apart in the source
[12] = molecular target: Protein kinase C gamma type (Homo sapiens) (UniProt P05129); settings: at 1 µM
[13] = molecular target: Protein kinase C gamma type (Homo sapiens) (UniProt P05129); settings: at 10 µM
[14] = molecular target: Protein kinase C delta type (Homo sapiens) (UniProt Q05655); settings: at 1 µM
[15] = molecular target: Platelet-derived growth factor receptor beta (Homo sapiens) (UniProt P09619); settings: at 1 µM
[16] = molecular target: T1, 3-phosphoinositide-dependent protein kinase 1 (Homo sapiens); settings: at 1 µM
[17] = molecular target: cAMP-dependent protein kinase catalytic subunit alpha (Homo sapiens) (UniProt P17612); settings: at 1 µM
[18] = molecular target: cAMP-dependent protein kinase catalytic subunit alpha (Homo sapiens) (UniProt P17612); settings: at 10 µM
[19] = molecular target: RAC-alpha serine/threonine-protein kinase (Homo sapiens) (UniProt P31749); settings: at 1 µM
[20] = molecular target: RAC-alpha serine/threonine-protein kinase (Homo sapiens) (UniProt P31749); settings: at 10 µM

Chain of RAC-gamma serine/threonine-protein kinase (Homo sapiens) (Q9Y243 whole entry): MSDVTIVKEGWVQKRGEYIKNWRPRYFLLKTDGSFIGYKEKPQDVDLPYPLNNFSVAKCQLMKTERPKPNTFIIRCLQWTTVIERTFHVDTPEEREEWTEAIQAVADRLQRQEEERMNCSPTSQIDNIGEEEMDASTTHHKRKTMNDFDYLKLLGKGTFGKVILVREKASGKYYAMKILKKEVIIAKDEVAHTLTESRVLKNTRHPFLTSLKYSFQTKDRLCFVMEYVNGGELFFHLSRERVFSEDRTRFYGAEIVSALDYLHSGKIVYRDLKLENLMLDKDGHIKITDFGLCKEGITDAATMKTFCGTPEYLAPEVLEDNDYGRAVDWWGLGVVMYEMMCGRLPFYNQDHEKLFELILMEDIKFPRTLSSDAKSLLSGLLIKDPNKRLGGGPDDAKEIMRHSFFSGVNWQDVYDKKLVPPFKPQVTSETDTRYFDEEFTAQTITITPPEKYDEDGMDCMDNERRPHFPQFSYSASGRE
Chain of RAC-alpha serine/threonine-protein kinase (Homo sapiens) (P31749 whole entry): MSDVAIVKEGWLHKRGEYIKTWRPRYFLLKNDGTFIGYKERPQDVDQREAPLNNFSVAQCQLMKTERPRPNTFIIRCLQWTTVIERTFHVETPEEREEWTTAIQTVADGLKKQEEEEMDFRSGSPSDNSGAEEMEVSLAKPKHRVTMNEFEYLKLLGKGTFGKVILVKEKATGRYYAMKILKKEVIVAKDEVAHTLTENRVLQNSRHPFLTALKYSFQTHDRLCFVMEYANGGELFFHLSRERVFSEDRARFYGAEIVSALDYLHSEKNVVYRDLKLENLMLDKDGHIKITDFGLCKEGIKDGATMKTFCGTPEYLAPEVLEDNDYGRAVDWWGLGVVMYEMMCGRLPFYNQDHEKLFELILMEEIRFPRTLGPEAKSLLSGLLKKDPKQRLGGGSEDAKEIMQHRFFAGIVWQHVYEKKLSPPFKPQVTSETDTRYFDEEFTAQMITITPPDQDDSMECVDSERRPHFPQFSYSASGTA
Chain of Protein kinase C beta type (Homo sapiens) (P05771 2-671 limits assumed): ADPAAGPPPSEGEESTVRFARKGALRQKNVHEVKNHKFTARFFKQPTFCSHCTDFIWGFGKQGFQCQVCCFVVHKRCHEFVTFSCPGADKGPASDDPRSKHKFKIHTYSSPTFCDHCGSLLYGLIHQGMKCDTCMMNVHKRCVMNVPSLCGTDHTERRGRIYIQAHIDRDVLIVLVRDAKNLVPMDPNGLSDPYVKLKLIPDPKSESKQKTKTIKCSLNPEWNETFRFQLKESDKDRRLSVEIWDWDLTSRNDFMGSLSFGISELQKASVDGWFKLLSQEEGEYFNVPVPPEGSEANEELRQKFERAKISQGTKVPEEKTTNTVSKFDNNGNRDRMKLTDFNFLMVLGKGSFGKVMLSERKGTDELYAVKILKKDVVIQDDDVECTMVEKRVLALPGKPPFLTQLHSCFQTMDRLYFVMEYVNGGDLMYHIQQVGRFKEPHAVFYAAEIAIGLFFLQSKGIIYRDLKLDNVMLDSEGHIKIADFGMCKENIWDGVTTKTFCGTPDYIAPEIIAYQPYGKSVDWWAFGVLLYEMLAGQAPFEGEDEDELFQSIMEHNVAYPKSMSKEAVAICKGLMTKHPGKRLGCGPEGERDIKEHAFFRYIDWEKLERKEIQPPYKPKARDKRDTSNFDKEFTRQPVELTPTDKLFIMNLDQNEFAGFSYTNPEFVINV
Chain of Platelet-derived growth factor receptor alpha (Homo sapiens) (P16234 whole entry): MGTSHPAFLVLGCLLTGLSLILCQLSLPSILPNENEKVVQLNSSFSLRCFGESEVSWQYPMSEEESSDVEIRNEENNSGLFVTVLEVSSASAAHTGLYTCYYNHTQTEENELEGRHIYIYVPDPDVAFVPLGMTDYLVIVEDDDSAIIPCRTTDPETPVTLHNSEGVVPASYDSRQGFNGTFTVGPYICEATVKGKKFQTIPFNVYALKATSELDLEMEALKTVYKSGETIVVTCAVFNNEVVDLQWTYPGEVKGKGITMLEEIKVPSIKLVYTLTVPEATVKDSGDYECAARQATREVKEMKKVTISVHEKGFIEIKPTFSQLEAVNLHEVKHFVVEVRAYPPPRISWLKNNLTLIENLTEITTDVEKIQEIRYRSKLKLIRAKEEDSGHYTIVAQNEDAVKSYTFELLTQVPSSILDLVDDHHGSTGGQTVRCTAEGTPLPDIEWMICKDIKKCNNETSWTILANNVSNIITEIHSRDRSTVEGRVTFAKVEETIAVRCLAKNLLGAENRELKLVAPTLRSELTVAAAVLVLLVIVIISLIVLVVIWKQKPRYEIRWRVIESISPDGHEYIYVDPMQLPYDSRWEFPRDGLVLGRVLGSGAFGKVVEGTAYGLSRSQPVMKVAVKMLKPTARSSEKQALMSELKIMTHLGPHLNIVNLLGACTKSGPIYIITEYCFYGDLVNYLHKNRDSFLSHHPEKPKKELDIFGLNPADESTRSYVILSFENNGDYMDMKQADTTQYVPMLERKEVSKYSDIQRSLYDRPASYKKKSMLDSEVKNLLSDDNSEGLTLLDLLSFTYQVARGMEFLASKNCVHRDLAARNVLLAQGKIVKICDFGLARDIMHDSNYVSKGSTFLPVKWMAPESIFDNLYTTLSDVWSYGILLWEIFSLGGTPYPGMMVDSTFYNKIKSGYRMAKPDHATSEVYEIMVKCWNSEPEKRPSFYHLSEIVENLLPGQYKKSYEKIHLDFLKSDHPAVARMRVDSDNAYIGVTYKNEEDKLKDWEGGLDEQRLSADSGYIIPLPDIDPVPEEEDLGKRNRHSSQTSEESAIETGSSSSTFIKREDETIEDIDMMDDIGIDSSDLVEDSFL
Chain of Platelet-derived growth factor receptor beta (Homo sapiens) (P09619 whole entry): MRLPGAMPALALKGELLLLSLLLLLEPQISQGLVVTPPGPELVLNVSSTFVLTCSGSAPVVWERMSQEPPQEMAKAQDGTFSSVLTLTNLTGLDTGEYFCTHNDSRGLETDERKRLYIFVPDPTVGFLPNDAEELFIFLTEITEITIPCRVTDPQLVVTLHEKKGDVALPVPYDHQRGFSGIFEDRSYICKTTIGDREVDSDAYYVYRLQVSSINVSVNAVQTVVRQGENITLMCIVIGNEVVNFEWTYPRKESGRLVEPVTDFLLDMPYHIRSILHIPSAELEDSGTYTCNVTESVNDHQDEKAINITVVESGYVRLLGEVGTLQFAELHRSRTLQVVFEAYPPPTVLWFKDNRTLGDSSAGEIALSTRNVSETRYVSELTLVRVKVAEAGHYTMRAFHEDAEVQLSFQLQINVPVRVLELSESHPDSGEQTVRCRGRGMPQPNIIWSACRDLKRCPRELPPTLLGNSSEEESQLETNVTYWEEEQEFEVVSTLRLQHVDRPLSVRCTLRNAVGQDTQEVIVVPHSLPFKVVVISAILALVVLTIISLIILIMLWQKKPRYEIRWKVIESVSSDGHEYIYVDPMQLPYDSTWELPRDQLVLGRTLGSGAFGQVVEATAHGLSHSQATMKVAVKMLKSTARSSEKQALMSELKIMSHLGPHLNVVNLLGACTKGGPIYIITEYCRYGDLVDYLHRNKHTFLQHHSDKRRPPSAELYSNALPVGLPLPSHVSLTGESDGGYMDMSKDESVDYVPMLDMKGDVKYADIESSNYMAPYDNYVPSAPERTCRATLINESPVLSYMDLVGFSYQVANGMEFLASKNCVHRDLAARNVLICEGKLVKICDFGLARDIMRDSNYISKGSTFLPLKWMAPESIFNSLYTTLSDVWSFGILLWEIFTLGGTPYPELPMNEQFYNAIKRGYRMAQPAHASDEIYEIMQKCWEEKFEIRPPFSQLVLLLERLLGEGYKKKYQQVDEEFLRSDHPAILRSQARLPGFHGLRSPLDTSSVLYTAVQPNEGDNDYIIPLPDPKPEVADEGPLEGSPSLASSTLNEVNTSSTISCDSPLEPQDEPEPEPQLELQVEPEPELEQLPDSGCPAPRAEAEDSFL

`CCn1cnc2c(Nc3cccc(Cl)c3)nc(N[C@@H]3CCCC[C@@H]3N)nc21` was tested. Which residual activity [1] did it give?
The residual activity was 86%.

What about the residual activity [2] of the same compound?
The residual activity was 76%.

And the residual activity [3]?
Its residual activity is 84%.

What about the residual activity [4] of the same compound?
The residual activity was 94%.

And the residual activity [5]?
Its residual activity is 61%.

And the residual activity [6]?
The residual activity was 89%.

What about the residual activity [7] of the same compound?
The residual activity was 58%.

And the residual activity [8]?
Its residual activity is 98%.

What about the residual activity [9] of the same compound?
The residual activity was 85%.

And the residual activity [10]?
Its residual activity is 99%.

And the residual activity [11]?
Its residual activity is 92%.

And the residual activity [12]?
Its residual activity is 81%.

What about the residual activity [13] of the same compound?
Its residual activity is 45%.

And the residual activity [14]?
The residual activity was 86%.

For `COC(=O)[C@@]1(O)C[C@H]2O[C@]1(C)n1c3ccccc3c3c4c(c5c6ccccc6n2c5c31)C(=O)NC4`, which residual activity [1] is on record?
Its residual activity is 8%.

What about the residual activity [15] of the same compound?
The residual activity was 46%.

And the residual activity [2]?
Its residual activity is 8%.

What about the residual activity [16] of the same compound?
Its residual activity is -1%.

And the residual activity [3]?
Its residual activity is 0%.

What about the residual activity [17] of the same compound?
The residual activity was 7%.

And the residual activity [18]?
The residual activity was 3%.

What about the residual activity [19] of the same compound?
Its residual activity is 101%.

What about the residual activity [20] of the same compound?
Its residual activity is 37%.

What about the residual activity [4] of the same compound?
Its residual activity is 11%.

What about the residual activity [5] of the same compound?
Its residual activity is 3%.

What about the residual activity [6] of the same compound?
The residual activity was 19%.

And the residual activity [7]?
The residual activity was 0%.

What about the residual activity [8] of the same compound?
The residual activity was 53%.

What about the residual activity [9] of the same compound?
The residual activity was 13%.

And the residual activity [10]?
Its residual activity is 67%.

And the residual activity [11]?
The residual activity was 18%.

And the residual activity [12]?
The residual activity was 19%.

What about the residual activity [13] of the same compound?
The residual activity was 2%.

And the residual activity [14]?
The residual activity was 18%.

How did the residual activity [19] turn out when `Nc1ccc2ncnc(NCCc3ccc(Oc4ccccc4)cc3)c2c1` was run?
Its residual activity is 110%.

What about the residual activity [20] of the same compound?
Its residual activity is 108%.

Which results are given for `CCCCc1c(-c2ccc(OC)cc2)[nH]c2nccnc12`?
residual activity [19]: 118%; residual activity [20]: 106%

For `Nc1nc(Nc2ccc(S(N)(=O)=O)cc2)nn1C(=S)Nc1c(F)cccc1F`, which residual activity [19] is on record?
The residual activity was 122%.

With `CNc1cc2c(Nc3cccc(Br)c3)ncnc2cn1` as the compound, how does the residual activity [19] read?
The residual activity was 98%.

And the residual activity [20]?
The residual activity was 98%.

With `CN[C@@H]1C[C@H]2O[C@@](C)([C@@H]1OC)n1c3ccccc3c3c4c(c5c6ccccc6n2c5c31)C(=O)NC4` as the compound, how does the residual activity [16] read?
Its residual activity is 1%.

And the residual activity [3]?
Its residual activity is 0%.

Which residual activity [1] does the source give for `c1cc(-c2cnn3cc(-c4ccc(OCCN5CCCCC5)cc4)cnc23)ccn1` here?
Its residual activity is 3%.

And the residual activity [15]?
The residual activity was 27%.

And the residual activity [2]?
Its residual activity is 4%.

What about the residual activity [3] of the same compound?
The residual activity was 84%.

And the residual activity [17]?
The residual activity was 71%.

What about the residual activity [18] of the same compound?
Its residual activity is 32%.

And the residual activity [8]?
Its residual activity is 118%.

What about the residual activity [9] of the same compound?
Its residual activity is 104%.

How did the residual activity [1] turn out when `O=C1NC(=O)c2c1c1c3ccccc3n3c1c1c2c2ccccc2n1C1CCC3O1` was run?
The residual activity was 81%.

What about the residual activity [15] of the same compound?
Its residual activity is 90%.

And the residual activity [2]?
The residual activity was 86%.

What about the residual activity [16] of the same compound?
The residual activity was 27%.

What about the residual activity [3] of the same compound?
Its residual activity is 4%.

What about the residual activity [17] of the same compound?
Its residual activity is 70%.

And the residual activity [18]?
The residual activity was 68%.

What about the residual activity [4] of the same compound?
The residual activity was 96%.

What about the residual activity [5] of the same compound?
The residual activity was 84%.

And the residual activity [6]?
The residual activity was 96%.

What about the residual activity [8] of the same compound?
The residual activity was 95%.

What about the residual activity [9] of the same compound?
The residual activity was 91%.

And the residual activity [12]?
Its residual activity is 92%.

What about the residual activity [13] of the same compound?
Its residual activity is 96%.

What does the source list for `Nc1ncnc2[nH]nc(Nc3ccc(F)cc3)c12`?
residual activity [19]: 111%; residual activity [20]: 109%
